# This excerpt belongs to a sample that is enriched for hits.
# KDM5B inh: Primary screen for KDM5B Histone Demethylases FDH-coupled qHTS. Potency, µM (top dose mostly 57.7 µM), actives largely listed as inhibitors. Lysine-specific demethylase 5B (Homo sapiens), Q9UGL1. 220,000 tested, 2.6% active. AID 1347165, 2019. KDM5B demethylase, FDH-coupled NADH fluorescence (FDH is formaldehyde dehydrogenase); active = well fitted inhibition curve with a large enough effect; note: nearly all actives have a fitted effect of over 70% in size
#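 Coupled FDH/NAD⁺ fluorescence readout. KDM5BΔAP 200 nM final; compound titration, 10 min RT preincubation; substrate mix 12.5 µM H3K4me3, 25 µM 2-OG, 50 µM Fe(II), 100 µM ascorbate, 0.25 mM NAD⁺, 0.25 U/mL FDH; ΔRFU over 30 min.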
# A number is an active result; n = inactive; ! = repeats disagree.
SMILES,KDM5B inh
Cc1nnc2ccc(N3CCC(C)CC3)nn12,n
O=C(Cc1ccc(F)cc1)N1CCc2nc(C3CC3)nc(-c3ccc(Cl)cc3)c2C1,n
COCCn1c(C)nnc1-c1cc(-c2ccccc2Oc2ccccc2)ccn1,n
Cn1cc2c3c(cccc31)CN(C(=O)c1cccs1)CC2,n
COc1ccc(C(=O)N2Cc3[nH]cnc3C[C@H]2c2nc(-c3ccc(OC(F)(F)F)cc3)no2)cc1,n
Cc1cc2cc(-c3c(C)noc3C)nc(NCc3cccc(F)c3)c2o1,n
c1ccc(-c2noc(-c3cncnc3NCC3CCCCC3)n2)cc1,28µM
O=C(NC1CCCC1)c1ccc(-c2ccc(N3CCCCC3)nc2)cc1,11.2µM
CC(Oc1cccc(F)c1)C(=O)NCCc1ccccn1 (centres undefined),n
CC(=O)NC1(C)CCN(Cc2cccc(-c3cccc4ncccc34)c2)C1 (centres undefined),40µM
O=C(NCc1ccccc1)N1CCCC(c2nccn2CC2CCC2)C1 (centres undefined),n
CCN1CCN(c2ccc3nnc(C4CCC4)n3n2)CC1,n
FC(F)(F)c1cccc(N2CCN(Cc3ncc(-c4ccccc4)o3)CC2)c1,n
Cc1ccccc1CS(=O)(=O)N1CCC(C(=O)NC23CC4CC(CC(C4)C2)C3)CC1,n
O=C(N[C@H]1CCN2C(=O)c3cc(-c4ccccc4)ccc3NC(=O)[C@H]12)C1CCCC1,n
CN(C)c1ccc(C(=O)N2CCN3C(=O)c4cc(Br)ccc4NC(=O)[C@H]3C2)cc1,n
CCCN1CCN(C(=O)Cn2c(C)ccc(NC(=O)Nc3ccccc3)c2=O)CC1,25µM
COc1ccc(/C=C(/C#N)c2ccc(C(F)(F)F)cn2)cc1,n
Cc1ccccc1S(=O)(=O)N1CCCC(CCC(=O)O)C1 (centres undefined),n
Cc1ccc(NC(=O)CN(C)C(=O)c2ccc3c(c2)nnn3C(C)C)cc1C,n
CC(C)CNc1nc(C(=O)Nc2ccc3cc[nH]c3c2)cs1,n
CCC(CO)NC(=S)Nc1cccc(C)c1 (centres undefined),n
COc1ccc(OC)c(S(=O)(=O)N2CCC(Cc3ncc(C)n3C3CC3)C2)c1 (centres undefined),n
CN(C)c1ccc(C(=O)N[C@H]2CO[C@H]3[C@@H]2OC[C@@H]3n2nnnc2Oc2cccc(N(C)C)c2)cc1,n
COc1cccc(S(=O)(=O)N2CC(N(C3CCOCC3)S(C)(=O)=O)C2)c1,n
SMILES,KDM5B inh
CCc1sc(C(=O)Nc2sc(C)c(C)c2C#N)cc1Br,n
COCCN1C(=O)CS(=O)C12CCN(C(=O)c1cccc3[nH]ccc13)CC2 (centres undefined),28µM
Cn1c(=O)c2ccccc2n2c(CCC(=O)N3CCN(c4cccc(Cl)c4)CC3)nnc12,n
CCN(CC)C(=O)C1Cn2cccc2C(=O)N1C (centres undefined),n
Cc1nn2c(c1-c1ccccc1C(C)C)N(C(=O)C1CCOCC1)CCC2,n
Cc1nc2ncccn2c1C(=O)N1CCC(c2[nH]ncc2-c2ccccc2)CC1,28µM
CN1C(=O)C2(CCN(C(=O)CCC3CCCC3)CC2)c2ccccc21,n
CNC(=O)c1cc(-c2ccc(N3CCOCC3)cc2)cc2c1OCCN2Cc1cccnc1,n
CCCCN(C)C(=O)Cn1ccn2nc(-c3ccccc3)c(CO)c2c1=O,n
CC1(c2ccccc2)N(Cc2ccccc2)C(=O)OC12CCN(Cc1ccccn1)CC2 (centres undefined),n
O=C(NCCCN1CCOCC1)c1ccc(N2CC3CC(C2)[C@H]2CCCC(=O)N2C3)nc1 (some centres undefined),n
Cc1cc(C)nc(N2CCN(C(=O)C3CCN(CC(N)=O)CC3)CC2)n1,28µM
Cc1ccc(NS(=O)(=O)c2ccccc2)c(=O)n1CC(=O)N1CCN(CC(C)C)CC1,n
CC(C)(C)n1ccc(C(=O)NC2CC(c3nnc(CO)n3C3CC3)C2)c1 (centres undefined),n
O=C(NC1CCCCCCC1)c1n[nH]c(=O)c2ccccc12,n
NC(=O)[C@H](CCC(=O)O)NC(=O)C1=C[C@@H](NC(=O)CC2(CC(=O)O)CCCC2)[C@@H](O)[C@H](O)C1,n
COc1ccc(S(=O)(=O)N(CC(=O)N2CCC(C(N)=O)CC2)c2ccccc2)cc1OC,n
Cc1oc(C(O)c2ccccc2F)nc1C(=O)Nc1ccc2[nH]c(=O)[nH]c2c1 (centres undefined),n
CC1CCCN(Cc2nc3c(Br)cc(Br)cc3c(=O)[nH]2)C1 (centres undefined),n
Cc1noc(C)c1-c1cc2cc(CN(C)C)oc2c(NCc2cccc(F)c2)n1,n
O/N=C/c1ccccc1Cl,n
Cc1cc(=O)n(CC(=O)Nc2ccc(F)c(Cl)c2)c(N2CCOCC2)n1,n
COc1ccc(N)cc1OC1CCCC1,n
Cc1cccc(-c2noc(CCCC(=O)NCc3ccco3)n2)c1,n
Cn1c(=O)c2c(nc(NCCCN3CCOCC3)n2Cc2ccccc2)n(C)c1=O,n
SMILES,KDM5B inh
Cc1ccc(S(=O)(=O)c2nnn3c2nc(NCc2ccccc2Cl)c2sccc23)cc1,n
CCc1ccccc1NC(=O)CN1C=C(C(=O)OC)C(C)=NS1(=O)=O,n
COc1ccc(CCNC(=O)c2c(C)noc2-c2ccccc2OC)cc1,n
COCCNc1nc(C)nc2c1CCN(C(=O)c1ccoc1)CC2,n
O=C(Cc1cccc2ccccc12)NCCc1ccccn1,n
CC(C)CCC(=O)N1CCC(OC2CCN(Cc3ccccc3)CC2)CC1,n
Cc1cccc(C(=O)NCC2Cn3cccc3C(=O)N2Cc2ccccc2)c1 (centres undefined),n
COc1cccc(CNC(=O)NC2CCc3n[nH]c(=O)n3CC2)c1 (centres undefined),n
CCCCOc1ccc(-c2nc(C3CC(=O)N(c4ccc(F)cc4)C3)no2)cc1 (centres undefined),32µM
O=C(Cc1cnc[nH]1)N1Cc2ccccc2CC2(CCCN(CC3CCNCC3)C2)C1 (centres undefined),n
CCN(CC)C(=O)CC[C@H]1CNC(=O)[C@@H]2[C@@H](CCN2Cc2ccc(F)cc2)N1C,n
CCN(CC(=O)N(C)C)C(=O)CCc1ncc(-c2ccccc2Cl)o1,n
COc1cccc(C2CNC(=O)c3nc(Cn4nc(C)c(C)c4C)[nH]c3C2)c1 (centres undefined),n
O=C1Nc2ccc(-c3ccc(Cl)cc3)cc2C(=O)N2CCN(C(=O)C3CCCCC3)C[C@H]12,25.1µM
COc1cccc(CN2CCC(Oc3ccc(-c4noc(C5CC5)n4)cc3)C2)c1 (centres undefined),n
O=C(NCc1ccnc(N2CCCC2)c1)c1ccc(O)c(Cl)c1,n
COc1ccccc1CC(=O)NC1CCN(c2cc(C(F)(F)F)ncn2)CC1,n
CSCc1ccc(C(=O)N2CCCC(c3nccn3CC3CC3)C2)o1 (centres undefined),n
CCN(Cc1ccccc1)C(=O)C(=O)c1c(C)n(C)c2ccccc12,n
O=C(O)CCn1cc(C(C(=O)O)N2CCN(Cc3cccnc3)CC2)c2ccc(F)cc21 (centres undefined),n
O=C(O)CCn1ncc2cc(OC3CCN(C(=O)COc4ccccc4)CC3)ccc21,n
NC(=O)Cc1c[nH]c2ncc(-c3ccc4c(c3)OCO4)cc12,35µM
Cc1oc2cc(OCC(=O)Nc3ccc(N4CCOCC4)cc3)ccc2c(=O)c1-c1ccccc1,n
Clc1cc(SCc2ccccc2)ccn1,n
CN1Cc2ccc(Nc3ccccc3)nc2C(C)(C(=O)NCc2ccc3c(c2)OCO3)C1 (centres undefined),40µM
SMILES,KDM5B inh
CC(C)c1noc(-c2cccn3c(CNC(=O)c4ccccc4)nnc23)n1,22µM
Cn1cc2c3c(cccc31)CN(C(=O)CC(C)(C)C)CC2,32µM
CC1(C)CN(C(=O)c2ccnc(-n3cnnc3)c2)CC1(C)O (centres undefined),n
Cc1ccc(CNC(=O)NCC2Cn3cccc3C(=O)N2C)cc1 (centres undefined),n
COCCC1CN(Cc2nc(-c3cccc(C(F)(F)F)c3)oc2C)CCO1 (centres undefined),n
Cc1nn(CC(=O)NCCN2CCCCCC2)c(=O)c2nc(-c3ccccc3)sc12,20µM
O=C(CCc1cccc(F)c1)NC1CC2CC1C1CCCC21 (centres undefined),n
Cc1ccc([S+](=O)([O-])N2CCN(c3nc4ncccc4o3)CC2)cc1,n
CCS(=O)(=O)Nc1ccc(C)n(CC(=O)N2CCCCCC2)c1=O,n

# Source: PubChem
